According to PubChem BioAssay (EPA / NIEHS):
“And” between values parts separate entries of the source, which are not always exact repeats. Equal entries are not always repeated. More than one record can exist for a structure, and the calls need not agree. The source made the active and inactive calls. The calls were made as follows: active = hit-call score of the fitted dose curve at least 0.9, where 1 is the maximum; inactive = score below 0.9.

Columns and labels:
[1] = read-out: Intercellular Adhesion Molecule 1 (ICAM1), ICAM1 (gene 3383); assay: BSK_BE3C_ICAM1: BioMAP Diversity Plus: BE3C Assay for Intercellular Adhesion Molecule 1 (ICAM1) Biomarker Activity (AID 2284278); details: primary human bronchial epithelial cells;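 as to outcome: cell-surface ICAM-1 protein level quantified by ELISA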
In short: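 Measured by ELISA: ICAM-1 expressed by primary human bronchial epithelial cells 24 h after compound treatment, with upward-direction fitting versus DMSO vehicle.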

[2] = read-out: Interferon-inducible T-cell alpha chemoattractant (ITAC), CXCL11 (gene 6373); assay: BSK_BE3C_ITAC: BioMAP Diversity Plus: BE3C Assay for Interferon-inducible T-cell alpha chemoattractant (ITAC) Biomarker Activity (AID 2284279); details: primary human bronchial epithelial cells
In short: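 ELISA read-out of I-TAC after 24 h chemical dosing of human lung primary bronchial epithelial cells; gain-of-signal fit vs DMSO baseline. Parallel SRB total-protein staining (0.1% SRB, 10% TCA fixation, 560 nm) assessed cytotoxicity.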

[3] = read-out: Interleukin-8 (IL8), CXCL8 (gene 3576); assay: BSK_BE3C_IL8: BioMAP Diversity Plus: BE3C Assay for Interleukin-8 (IL8) Biomarker Activity (AID 2284280); details: primary human bronchial epithelial cells
In short: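 IL-8 signal gain, normalised to DMSO vehicle, was scored after a 24 h chemical exposure of primary human bronchial epithelial cells, with detection by ELISA.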

[4] = read-out: Epidermal growth factor receptor (EGFR), EGFR (gene 1956); assay: BSK_BE3C_EGFR: BioMAP Diversity Plus: BE3C Assay for Epidermal growth factor receptor (EGFR) Biomarker Activity (AID 2284281); details: primary human bronchial epithelial cells
In short: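 Compound is added to human bronchial epithelial cells, cells incubate 24 h, then EGFR is detected by ELISA. Values reflect positive-direction fitting relative to DMSO.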

KRT18 (gene 3875) = assay: BSK_BE3C_Keratin818: BioMAP Diversity Plus: BE3C Assay for Keratin 818 Biomarker Activity (AID 2284282); details: primary human bronchial epithelial cells
In short: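 BE3C: human bronchial epithelial primary cells, 24 h exposure, Keratin 8/18 ELISA; DMSO = negative control/baseline; cytotoxicity by parallel SRB stain (0.1% SRB after 10% TCA fixation, 560 nm).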

[5] = read-out: Plasminogen activator inhibitor-1 (PAI1), SERPINE1 (gene 5054); assay: BSK_CASM3C_PAI1: BioMAP Diversity Plus: CASM3C Assay for Plasminogen activator inhibitor-1 (PAI1) Biomarker Activity (AID 2284284); details: primary human coronary artery smooth muscle cells;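 also: PAI-1 protein level measured by ELISA 24 h after dosing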
[6] = read-out: Thrombomodulin, THBD (gene 7056); assay: BSK_LPS_Thrombomodulin: BioMAP Diversity Plus: LPS Assay for Thrombomodulin Biomarker Activity (AID 2284296); details: primary human HUVEC with PBMC
In short: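 Human umbilical vein endothelial cells co-cultured with PBMC and stimulated with LPS; cell-surface thrombomodulin measured by ELISA 24 hours after compound. Gain or loss versus DMSO; cytotoxicity checked by SRB staining in parallel cultures.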

[7] = IUF_NPC2c_oligodendrocyte_migration_120hr: Leibniz Research Institute for Environmental Medicine (IUF) 120-hour Neural Progenitor Cell Migration Assay for Oligodendrocyte Migration (NPC2c) (AID 2284297);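 also: O4-positive oligodendrocyte migration distance divided by radial glia migration distance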
In short: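 Primary hNPC spheres migrating on extracellular matrix, exposed five days to a 7-point dilution series with solvent control. Oligodendrocyte migration was scored by high-content imaging of O4 immunostaining and expressed relative to radial glia distance.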

[8] = IUF_NPC2a_radial_glia_migration_120hr: Leibniz Research Institute for Environmental Medicine (IUF) 120-hour Neural Progenitor Cell Migration Assay for Radial Glia Migration (NPC2a) (AID 2284298)
In short: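 In this multiplexed test, fetal hNPC spheres migrate radially on poly-D-lysine/laminin in N2 medium (37C, 5% CO2, pH 7.2-7.6) under continuous compound exposure over five days. Migration is scored at 120 h from automated Hoechst nuclear imaging.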

[9] = IUF_NPC2a_radial_glia_migration_72hr: Leibniz Research Institute for Environmental Medicine (IUF) 72-hour Neural Progenitor Cell Migration Assay for Radial Glia Migration (NPC2a) (AID 2284299)
In short: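 Migration out of plated human neural progenitor spheres is scored at 72 h as the distance in um from the sphere core edge to the edge of the migration area. Values are the mean of four manual measurements per well, normalised to DMSO.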

[10] = read-out: urokinase Plasminogen Activator (uPA), PLAU (gene 5328); assay: BSK_BF4T_uPA: BioMAP Diversity Plus: BF4T Assay for urokinase Plasminogen Activator (uPA) Biomarker Activity (AID 2284275); details: primary human bronchial epithelial cells with fibroblasts
In short: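 Co-culture of human bronchial epithelial cells and dermal fibroblasts; uPA quantified by ELISA 24 hours after dosing, fitted relative to DMSO. Parallel SRB total-protein staining assessed overt cytotoxicity.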

[11] = read-out: Matrix Metallopeptidase 9 (MMP9), MMP9 (gene 4318); assay: BSK_BF4T_MMP9: BioMAP Diversity Plus: BF4T Assay for Matrix Metallopeptidase 9 (MMP9) Biomarker Activity (AID 2284276); details: primary human bronchial epithelial cells with fibroblasts
In short: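 Co-culture of human bronchial epithelial cells and dermal fibroblasts dosed for 24 h; MMP-9 quantified by ELISA and fitted upward versus DMSO. Cytotoxicity monitored in parallel cultures by SRB total-protein staining at the biomarker time point.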

[12] = read-out: Interleukin-8 (IL8), CXCL8 (gene 3576); assay: BSK_IMphg_IL8: BioMAP Diversity Plus: IMphg Assay for Interleukin-8 (IL8) Biomarker Activity (AID 2284277); details: primary human endothelial cells with macrophages
In short: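 Co-culture of human venular endothelial cells and macrophages exposed to chemicals for 24 h; IL-8 quantified by ELISA and compared against the DMSO baseline, with SRB total-protein staining in parallel cultures for cytotoxicity.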

[13] = read-out: Vascular cell adhesion molecule 1 (VCAM1), VCAM1 (gene 7412); assay: BSK_IMphg_VCAM1: BioMAP Diversity Plus: IMphg Assay for Vascular cell adhesion molecule 1 (VCAM1) Biomarker Activity (AID 2284286); details: primary human endothelial cells with macrophages
In short: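 Human venular endothelial cells co-cultured with macrophages; VCAM-1 quantified by ELISA 24 h after dosing, fitted in the positive direction against DMSO. Cytotoxicity was checked in parallel cultures by SRB total-protein staining (0.1% SRB after 10% TCA fixation, 560 nm).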

CD40, CD40 (gene 958) = assay: BSK_IMphg_CD40: BioMAP Diversity Plus: IMphg Assay for CD40 Biomarker Activity (AID 2284288); details: primary human endothelial cells with macrophages
In short: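 Venular endothelial cells co-cultured with macrophages (human primary), CD40 measured by ELISA 24 h after dosing. Positive-direction fit vs DMSO baseline; cytotoxicity tracked by SRB total-protein staining in parallel cultures.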

[14] = read-out: E-selectin (Homo sapiens) (UniProt P16581); assay: BSK_IMphg_ESelectin: BioMAP Diversity Plus: IMphg Assay for Eselectin Biomarker Activity (AID 2284291); details: primary human endothelial cells with macrophages
In short: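 Human venular endothelial cell–macrophage co-culture, E-selectin measured by ELISA 24 h after chemical dosing. Signal fitted in the positive direction against DMSO as negative control and baseline.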

[15] = BSK_IMphg_SRB: Viability Assessment in the BioMAP Diversity Plus: IMphg Assay (AID 2284292); details: primary human endothelial cells with macrophages;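 also: measured one day after compound addition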
In short: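 Human venular endothelial cells with macrophages, 24 h after chemical dosing; total protein by 0.1% SRB staining after 10% TCA fixation, read at 560 nm. Positive-direction fitting versus DMSO baseline.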

[16] = read-out: Macrophage colony-stimulating factor (MCSF), CSF1 (gene 1435); assay: BSK_IMphg_MCSF: BioMAP Diversity Plus: IMphg Assay for Macrophage colony-stimulating factor (MCSF) Biomarker Activity (AID 2284293); details: primary human endothelial cells with macrophages
In short: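 Co-culture of human venular endothelial cells and macrophages, 24 hours of chemical exposure. M-CSF quantified by ELISA, with parallel SRB total-protein staining for cytotoxicity; activity fitted relative to DMSO.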

[17] = read-out: Interleukin-10 (IL10), IL10 (gene 3586); assay: BSK_IMphg_IL10: BioMAP Diversity Plus: IMphg Assay for Interleukin-10 (IL10) Biomarker Activity (AID 2284294); details: primary human endothelial cells with macrophages
In short: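 Human venular endothelial cells cocultured with macrophages, dosed 24 h; IL-10 measured by ELISA, activity relative to DMSO. Cytotoxicity assessed in parallel cultures by sulforhodamine B total-protein staining.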

[18] = BSK_IMphg_SRB.Mphg: Macrophage Viability Assessment in the BioMAP Diversity Plus: IMphg Assay (AID 2284295); details: primary human endothelial cells with macrophages
In short: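 Venular endothelial cells co-cultured with macrophages, read 24 h after dosing. Total protein measured by 0.1% SRB staining after 10% TCA fixation, absorbance at 560 nm. Fitted in positive direction against DMSO baseline.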

Chain of E-selectin (Homo sapiens) (P16581 whole entry, looked up): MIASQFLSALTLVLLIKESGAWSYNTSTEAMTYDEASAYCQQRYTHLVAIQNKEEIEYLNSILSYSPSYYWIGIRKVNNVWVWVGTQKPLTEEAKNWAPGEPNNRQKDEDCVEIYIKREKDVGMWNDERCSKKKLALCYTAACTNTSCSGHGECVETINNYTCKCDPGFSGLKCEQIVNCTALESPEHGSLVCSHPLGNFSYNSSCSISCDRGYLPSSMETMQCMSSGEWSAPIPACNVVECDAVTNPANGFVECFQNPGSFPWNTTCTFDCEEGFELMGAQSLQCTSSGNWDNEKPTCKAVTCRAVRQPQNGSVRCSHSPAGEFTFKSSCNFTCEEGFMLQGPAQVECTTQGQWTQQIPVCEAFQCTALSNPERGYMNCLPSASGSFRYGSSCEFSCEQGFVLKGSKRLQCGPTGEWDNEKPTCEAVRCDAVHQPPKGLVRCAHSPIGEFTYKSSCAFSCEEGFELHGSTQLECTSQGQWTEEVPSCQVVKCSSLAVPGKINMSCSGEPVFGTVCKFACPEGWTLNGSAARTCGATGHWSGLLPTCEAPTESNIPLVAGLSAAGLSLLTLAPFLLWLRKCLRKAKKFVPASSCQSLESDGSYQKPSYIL

CCCCCCCCCCCC
AC50 [1]: 7.01 µM (active) and 6.7 µM (active) | AC50 [2]: 8.03 µM (active) and 6.71 µM (active) | AC50 [3]: 9.52 µM (active) | outcome [3]: inactive | AC50 [4]: 5.07 µM (active) | outcome [4]: inactive | AC50 (KRT18 (gene 3875)): 5.09 µM (active) | outcome (KRT18 (gene 3875)): inactive | outcome [5]: inactive | AC50 [6]: 35.4 µM (active) | outcome [6]: inactive

O=C(CCCN1CCC(O)(c2ccc(Cl)cc2)CC1)c1ccc(F)cc1
outcome [7]: inactive | AC50 [8]: 15.9 µM (active) | outcome [9]: inactive

O=C(O)CCC(F)(F)C(F)(F)C(F)(F)C(F)(F)C(F)(F)C(F)(F)F
outcome [10]: inactive | outcome [11]: inactive | AC50 [12]: 14.2 µM (active) and 23 µM (active) and 17.1 µM (active) | outcome [1]: inactive | outcome [2]: inactive | outcome [3]: inactive | outcome [4]: inactive | outcome (KRT18 (gene 3875)): inactive | outcome [5]: inactive | outcome [13]: inactive | outcome (CD40, CD40 (gene 958)): inactive | outcome [14]: inactive | outcome [15]: inactive | outcome [16]: inactive | AC50 [17]: 38 µM (active) and 30 µM (active) | outcome [18]: inactive | outcome [6]: inactive

CC(C)c1c(C(=O)Nc2ccccc2)c(-c2ccccc2)c(-c2ccc(F)cc2)n1CC[C@@H](O)C[C@@H](O)CC(=O)O
outcome [7]: inactive | outcome [8]: inactive | outcome [9]: inactive
